Assay [1] is described as follows: circadian clock period modulators, cell-based, LOPAC library, luminescence reporter (AID 2774).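 Note: values are relative to mean of DMSO wells on each plate.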 As to conditions: circadian reporter cells, at 7 µM, actives lie on both sides.
Assay [2] deals with Hepatitis C virus NS3 helicase. The experiment in a line: HCV NS3 helicase inhibitors, primary screen, biochemical, fluorescence polarization, LOPAC1280 library (AID 687035; in the data active = inhibition above about 37%). Conditions: Purified HCV NS3 helicase, Cy5-dT15 ssDNA binding fluorescence polarization; stronger effect = higher value; concentration not given here.
The nature of assay [3]: Cy5 fluorescence quenching or enhancement artefacts, artefact control for HCV NS3 helicase inhibitor project, biochemical, LOPAC1280 (AID 687037). Conditions: Cy5-DNA-NS3h complex fluorescence interference counterscreen. (A counterscreen serves to expose hits that act by an unwanted route or on another target.)
Assay [4] is described as follows: sensitizers of A549 cells to miR-34 induction, primary screen, imaging, A549 dox-inducible miR-34, nuclei and caspase counts (AID 1347080;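 active = compounds whose cell count with miR-34 switched on is under 0.7 times the count with it off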). As to conditions: A549 miR-34 inducible, Hoechst nuclei count, 48 h.
A short description of assay [5]: phospholipid biosynthesis inhibitors in animal cells, primary screen, cell-based, LOPAC library, screen 4 (AID 1347384). As to conditions: phospholipid biosynthesis inhibition screen, at 10 µM.
A short description of assay [6]: viability rescue of complex I mutant cybrids, primary screen, cell-based, galactose medium, ATP luminescence (AID 1645843;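 active = z-score of at least 1.8 in each of two replicates, scored against plate mean and spread of sample wells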;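 note: positive z means more ATP and so rescue of galactose-driven cybrid death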). As to conditions: complex I mutant cybrid cells, 72 h, stronger effect = higher value.
Assay [7] in a line: liver-stage malaria parasite growth inhibition, primary screen, cell-based, HepG2, luciferase luminescence, HepG2 viability (AID 624349; in the data active = parasite load remaining mostly below about 12%, no sharp cut-off; inactive = mostly above about 10%;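 note: 100% = mean of DMSO negative control wells on the same plate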). Conditions: P. berghei liver stage in HepG2, luciferase luminescence, concentration not given here; parasite load remaining: stronger effect = lower value; viability: measured here: HepG2 viability without parasites.
Where [8] appears, read: stronger effect = lower value, cell number ratio, induced over uninduced.
The mark [9] stands for this setting: measured here: relative caspase fold change +Dox/-Dox.
Where [10] appears, read: measured here: total cells with miR-34 induction, stronger effect = lower value.
The mark [11] stands for this setting: measured here: total cells without miR-34 induction.

Each structure is given as a SMILES string. Activity calls are given as the source filed them. Unless noted, the rule behind the calls is not given here.

`N[C@H](C(=O)O)[C@H](O)C(=O)O`: in assay [1], the period change is -0.095 h (inactive). Further, the inhibition (usually the change of the read-out against control, counted positive when it falls) in assay [2] was -1% (inactive). Also, the fluorescence ratio (interference) in assay [3] was 1 (inactive). Moreover, the fold change was 0.956 (inactive) in assay [4] (setting [8]) and 1.57 in assay [4] (setting [9]). In addition, the cell count in assay [4] (setting [10]) amounted to 9780; in assay [4] (setting [11]), 10200. For the same compound, in assay [5], the outcome was inactive. Moreover, the z-score in assay [6] is 0.175 (inactive).

Turning to `O=c1cc(O)cc(/C=C/c2ccc(O)c(O)c2)o1`, the period change in assay [1] was -0.02 h (inactive). The inhibition in assay [2] was -1% (inactive). Further, the fluorescence ratio (interference) in assay [3] was 1 (inactive). Also, the results for the fold change in assay [4] (setting [8]) and in assay [4] (setting [9]) were 1.09 (inactive) and 1.07, respectively. Moreover, the values for the cell count in assay [4] (setting [10]) and in assay [4] (setting [11]) were 9040 and 8270, respectively. Besides, in assay [5], the outcome was inactive. The z-score in assay [6] was -0.475 (inactive).

Turning to `O=C(c1cc(O)c(O)c([N+](=O)[O-])c1)c1ccccc1F`, the period change in assay [1] was 0.055 h (inactive). For the same compound, the inhibition in assay [2] is 5% (inactive). The fluorescence ratio (interference) in assay [3] was 0.9 (inactive). Besides, the fold change is 1.18 (inactive) in assay [4] (setting [8]) and 1.45 in assay [4] (setting [9]). In addition, the figures for the cell count in assay [4] (setting [10]) and in assay [4] (setting [11]) were 7010 and 5940, respectively. Besides, in assay [5], the call was inactive. For the same compound, the z-score in assay [6] was -0.165 (inactive).

Turning to `Cc1cn([C@H]2C[C@@H](N=[N+]=[N-])[C@@H](CO)O2)c(=O)[nH]c1=O`, in assay [1], the period change was 0.06 h (inactive). Further, the inhibition in assay [2] was -1% (inactive). Besides, the fluorescence ratio (interference) in assay [3] is 0.9 (inactive). Besides, the figures for the fold change in assay [4] (setting [8]) and in assay [4] (setting [9]) were 1.13 (inactive) and 1.91, respectively. In addition, the cell count in assay [4] (setting [10]) came out at 8200; in assay [4] (setting [11]) it was 7230. For the same compound, in assay [5], the result was inactive. For the same compound, in assay [6], the z-score is 0.445 (inactive).

On to `Cc1cccc(C2CN(C)CCc3c2cc(O)c(O)c3Cl)c1` (centres undefined), for which the period change in assay [1] was 0.11 h (inactive). The inhibition in assay [2] is -4% (inactive). Further, the fluorescence ratio (interference) in assay [3] was 1 (inactive). The fold change in assay [4] (setting [8]) was 0.998 (inactive); in assay [4] (setting [9]), 1.65. Further, the figures for the cell count in assay [4] (setting [10]) and in assay [4] (setting [11]) were 6330 and 6340, respectively. Moreover, the result in assay [5] was inactive. In assay [6], the z-score was -1.29 (inactive).

Turning to `CC(O)C(O)[C@H]1CNc2nc(N)[nH]c(=O)c2N1` (some centres undefined), the period change in assay [1] is -0.26 h (inactive). For the same compound, the inhibition in assay [2] was -4% (inactive). For the same compound, in assay [3], the fluorescence ratio (interference) was 1 (inactive). Also, the fold change in assay [4] (setting [8]) is 0.979 (inactive); in assay [4] (setting [9]) it was 1.26. Also, the cell count in assay [4] (setting [10]) turned out to be 10500; in assay [4] (setting [11]) it was 10800. Further, in assay [5], the compound was classed as inactive. Moreover, the z-score in assay [6] is 0.515 (inactive).

With `Oc1ccc(C2CNCc3sccc32)cc1O` (centres undefined), the period change in assay [1] is 0.045 h (inactive). In addition, in assay [2], the inhibition was 5% (inactive). Moreover, the fluorescence ratio (interference) in assay [3] is 1 (inactive). Also, the fold change in assay [4] (setting [8]) was 0.942 (inactive); in assay [4] (setting [9]) it was 1.38. Besides, the cell count is 10000 in assay [4] (setting [10]) and 10600 in assay [4] (setting [11]). Besides, the outcome in assay [5] was inactive. For the same compound, in assay [6], the z-score was -1.29 (inactive).

For the compound `N#Cc1cc([N+](=O)[O-])c2sc(C(N)=O)[n+]([O-])c2c1`, the parasite load remaining in assay [7] was 32.2% (inactive). The viability (usually a per cent measure of how many cells are alive, often set against a control) in assay [7] amounted to 76.2%. Also, in assay [2], the inhibition is -4% (inactive). Besides, the fluorescence ratio (interference) in assay [3] is 1 (inactive). Besides, the fold change is 1.08 (inactive) in assay [4] (setting [8]) and 1.61 in assay [4] (setting [9]). The cell count came to 7220 in assay [4] (setting [10]) and 6660 in assay [4] (setting [11]). Further, in assay [5], the compound was classed as inactive. In addition, the z-score in assay [6] is -1.46 (inactive).

In the case of `Cn1c(=O)c2[nH]c(-c3ccccc3)nc2n(C)c1=O`, the period change in assay [1] was 0.09 h (inactive). Further, the inhibition in assay [2] is -3% (inactive). For the same compound, the fluorescence ratio (interference) in assay [3] is 1 (inactive). Further, the fold change in assay [4] (setting [8]) is 1.06 (inactive); in assay [4] (setting [9]), 3.05. In addition, the figures for the cell count in assay [4] (setting [10]) and in assay [4] (setting [11]) were 10000 and 9510, respectively. Besides, in assay [5], the outcome was inactive. Moreover, the z-score in assay [6] was 1.04 (inactive).

Take `Nc1ncnc2c1ncn2C1CCCC1`: in assay [1], the period change is 0.035 h (inactive). For the same compound, the inhibition in assay [2] is -6% (inactive). The fluorescence ratio (interference) in assay [3] was 0.9 (inactive). Besides, the fold change in assay [4] (setting [8]) was 1.02 (inactive); in assay [4] (setting [9]), 2.13. The cell count worked out at 10400 in assay [4] (setting [10]) and 10200 in assay [4] (setting [11]). In assay [5], the compound was called inactive. In addition, the z-score in assay [6] is -0.07 (inactive).

In the case of `CCCn1c(=O)c2c(ncn2C)n(CCC)c1=O`, in assay [1], the period change is -0.02 h (inactive). Moreover, the inhibition in assay [2] was -3% (inactive). The fluorescence ratio (interference) in assay [3] was 1.1 (inactive). In addition, the fold change in assay [4] (setting [8]) was 1 (inactive); in assay [4] (setting [9]) it was 1.17. Moreover, the cell count in assay [4] (setting [10]) worked out at 10000; in assay [4] (setting [11]) it was 9990. Besides, the result in assay [5] was inactive. Besides, the z-score in assay [6] is 0.46 (inactive).

As for `C#CCn1c(=O)c2c(ncn2C)n(C)c1=O`, the period change in assay [1] was -0.07 h (inactive). In assay [2], the inhibition is -1% (inactive). Moreover, the fluorescence ratio (interference) in assay [3] is 1 (inactive). Besides, the fold change is 0.971 (inactive) in assay [4] (setting [8]) and 0.997 in assay [4] (setting [9]). Besides, the cell count is 10100 in assay [4] (setting [10]) and 10400 in assay [4] (setting [11]). Besides, in assay [5], the compound was classed as inactive. The z-score in assay [6] is 0.15 (inactive).

On to `CC[C@@H](C)[C@H]1O[C@]2(CC[C@@H]1C)C[C@@H]1C[C@@H](C/C=C(\C)[C@@H](O[C@H]3C[C@H](OC)[C@@H](O[C@H]4C[C@H](OC)[C@@H](O)[C@H](C)O4)[C@H](C)O3)[C@@H](C)/C=C/C=C3\CO[C@@H]4[C@H](O)C(C)=C[C@@H](C(=O)O1)[C@]34O)O2`, for which the period change in assay [1] is 0.095 h (inactive). The inhibition in assay [2] is -2% (inactive). Besides, in assay [3], the fluorescence ratio (interference) was 1 (inactive). The fold change in assay [4] (setting [8]) is 0.888 (inactive); in assay [4] (setting [9]), 0.534. For the same compound, the cell count amounted to 1760 in assay [4] (setting [10]) and 1980 in assay [4] (setting [11]). The compound was called inactive in assay [5]. Further, the z-score in assay [6] is -1.29 (inactive).

Take `Nn1nnc2ccccc21`: the period change in assay [1] is -0.155 h (inactive). Also, in assay [2], the inhibition was -1% (inactive). Further, the fluorescence ratio (interference) in assay [3] was 1 (inactive). The fold change was 1.06 (inactive) in assay [4] (setting [8]) and 1.77 in assay [4] (setting [9]). The cell count in assay [4] (setting [10]) stood at 10600; in assay [4] (setting [11]) it was 9990. In addition, the call in assay [5] was inactive. In addition, the z-score in assay [6] is 0.305 (inactive).

As for `NC1CCN(O)C1=O` (centres undefined), the period change in assay [1] is 0.11 h (inactive). The inhibition in assay [2] was 0% (inactive). In addition, in assay [3], the fluorescence ratio (interference) is 1 (inactive). Moreover, the fold change in assay [4] (setting [8]) is 0.997 (inactive); in assay [4] (setting [9]), 1.98. The cell count in assay [4] (setting [10]) and in assay [4] (setting [11]) was 10200 each time. Moreover, in assay [5], the call was inactive. Besides, the z-score in assay [6] is 0.075 (inactive).

For `COc1cccc(OC)c1OCCNCC1CSc2ccccc2O1` (centres undefined), the period change in assay [1] is 0.065 h (inactive). Also, the inhibition in assay [2] was 0% (inactive). For the same compound, the fluorescence ratio (interference) in assay [3] was 1 (inactive). The figures for the fold change in assay [4] (setting [8]) and in assay [4] (setting [9]) were 1.03 (inactive) and 1.19, respectively. For the same compound, the figures for the cell count in assay [4] (setting [10]) and in assay [4] (setting [11]) were 7530 and 7340, respectively. In assay [5], the outcome was inactive. In addition, the z-score in assay [6] is -1.31 (inactive).

Consider `Fc1ccc(CN(C2=NCCN2)c2c(Cl)cccc2Cl)cc1`, for which the period change in assay [1] was -0.015 h (inactive). The inhibition in assay [2] is 1% (inactive). The fluorescence ratio (interference) in assay [3] was 1 (inactive). The fold change in assay [4] (setting [8]) is 0.978 (inactive); in assay [4] (setting [9]), 0.985. Also, the cell count in assay [4] (setting [10]) came out at 8870; in assay [4] (setting [11]) it was 9060. The outcome in assay [5] was inactive. Further, the z-score in assay [6] was -0.75 (inactive).

The values above are taken from PubChem BioAssay.
